Results filed as inconclusive are left out. Entries that show only a call come without a potency. The source made the active and inactive calls. Calls come from the whole dose curve; as a rule, active = well fitted inhibition curve with a large enough effect; inconclusive = small, poorly fitted or top-dose-only effect; inactive = no such curve, though single readings can be large or run the other way.
Potency is the fitted concentration of half-maximal effect.

The target of the assay is N-terminal Xaa-Pro-Lys N-methyltransferase 1 (Homo sapiens) (UniProt Q9BV86). The assay can be described thus: qHTS Assay for Inhibitors of N-terminal methyltransferase 1 (NTMT1): MTaseGlo Confirmatory Screen, Round 2. The settings on record: NTMT1 enzyme, MTase-Glo SAH luminescence; series mostly up to 57.4 µM. The text has this: Assay Submitter (PI): Rong Huang Ph.D, Purdue University, West Lafayette, IN 47907
Sequence of N-terminal Xaa-Pro-Lys N-methyltransferase 1 (Homo sapiens) (Q9BV86 whole entry, looked up): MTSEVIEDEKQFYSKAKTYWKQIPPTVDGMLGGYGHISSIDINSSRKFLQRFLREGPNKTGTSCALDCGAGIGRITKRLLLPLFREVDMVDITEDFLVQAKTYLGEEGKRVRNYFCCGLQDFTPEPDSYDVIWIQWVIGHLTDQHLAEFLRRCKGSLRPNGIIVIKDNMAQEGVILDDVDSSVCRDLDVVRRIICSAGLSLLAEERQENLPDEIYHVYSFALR
The N-terminal methytransferase 1 is the first methyltransferase that methylates protein alpha-N-amines and plays an important role in regulating cell mitosis, chromatin interactions and DNA repair. It is observed to be over-expressed in various cancer patient tissues like malignant melanoma and colorectal cancer tissues. Knockdown of NTMT1 in cancer cells causes cell mitotic defects and enhances sensitivity to DNA damaging chemotherapeutics. […] These critical cellular processes in which NTMT1 is implicated, coupled with emerging links to cellular dysfunction, strengthen the inference that NTMT1 is a compelling novel anticancer target. Progress have been made in understanding the molecular properties of NTMT1 and the biological consequences of protein alpha-N-terminal methylation, but there are no specific small molecule probes available for NTMT1 to fully characterize its MTase activity. To address this unmet need, a panel of assay is created and established to enable quantitative high-throughput screening (qHTS) for novel, potent, and selective small molecule NTMT1 inhibitors. Two orthogonal qHTS that use different reagents (ThioGlo vs. MTaseGlo) are developed for primary robotic screening against the NCATS chemical library of more than 400,000 small molecules. Identified inhibitors are reacquired, validated, and further characterized.
MTaseGlo Assay is a luminescence screen that measure the activity of methyltransferases based on the reaction product S-adenosyl homocysteine (SAH). The substrate SAM is converted to SAH upon enzyme activation. MTase-Glo reagent and detection solution convert SAH to ATP and measure the light from the luciferase reaction.
Early Translation Branch (ETB)
National Center for Advancing Translational Sciences (NCATS)
National Institute of Health (NIH)
NTMT1 enzyme, substrate SPKRIA, control peptide RCC1-6 is provided by the Huang laboratory.
In brief, 3 µL of enzyme mixture (final concentrations of 125 nM and 100 µM for NTMT1 and SAM, respectively) into all wells of a 1,536-well solid-bottom white plate (Greiner Bio One, Monroe, NC). 23 nL of DMSO or Ac-RCC1-10 (final concentration range 234 nM to 143 microM) was transferred via Wako Pin-tool (Wako Automation, Richmond, VA) and incubated (RT) for ~15 minutes. Next, 1 µL of substrate (final concentration 1 µM) or buffer was dispensed, and the reaction proceeded for 30 minutes (RT, protected from light) followed by a 1 microL addition of [5X] MTase-Glo Reagent(R). Samples were incubated (RT, protected from light) for 30 minutes to allow for SAH to be converted to ADP, followed by a 5 microL addition of [1X] MTase-Glo Detection Solution(R) to allow for ADP to be converted to ATP, which was then detected with a luciferase reaction. Samples were centrifuged for 15 seconds at 1,000 RPM's, followed by a RT incubation for 30 minutes. Plates were then read using Luminescence optics on a ViewLux detector. Data were normalized to no-enzyme (0% activity) and no-inhibitor (DMSO; 100%) controls, and the resulting percent inhibition data were fitted to a 4-parameter Hill equation using Graphpad Prism.
(In qHTS, concentration-response curves come from the screen itself.)
In the case of `Clc1ccc(N2CC3CCC(C2)N3)nn1`, the Potency entry is “inactive”.

Turning to `O=[N+]([O-])/C=C/c1ccc2c(c1)OCO2`, the Potency result is “inactive”.

Take `O=C1CC[C@@]2(O)C3Cc4ccc(O)c5c4C2(CCN3CC2CC2)[C@H]1O5` (stereo partly drawn): the Potency entry was “inactive”.

With `COC[C@H]1OC(=O)c2coc3c2[C@@]1(C)C1=C(C3=O)C2CCC(=O)[C@@]2(C)C[C@H]1OC(C)=O` (stereo partly drawn), the Potency entry is “inactive”.

`CC(=O)c1c(O)c(C)c(O)c(Cc2c(O)c3c(c(C(=O)/C=C/c4ccccc4)c2O)OC(C)(C)C=C3)c1O`: the Potency result was “inactive”.

For the molecule `NC(=O)CI`, the Potency is 8.91 µM (active).

For `N#C/C(=C/c1ccc(O)c(O)c1)C(N)=S`, the Potency entry was “inactive”.

Consider `O=S1(=O)N(CCN2CC=C(c3c[nH]c4cc(F)ccc34)CC2)c2cccc3c2N1CCC3`, for which the Potency result is “inactive”.

For the molecule `CN(N=O)c1cc(O)ccc1O`, the Potency result was “inactive”.

For the molecule `O=[N+]([O-])c1ccc2nc(N3CCNCC3)ccc2c1`, the Potency entry was “inactive”.

In the case of `CCn1cnc2c(Nc3cccc(Cl)c3)nc(N[C@@H]3CCCC[C@@H]3N)nc21`, the Potency is 11.2 µM (active).

For `NCC(O)c1cc(O)c(O)cc1F` (stereo not drawn), the Potency result is “inactive”.

On to `CNCCc1c[nH]c2ccc(O)cc12`, for which the Potency entry was “inactive”.

For the molecule `O=[N+]([O-])c1cc(O)c(O)c([N+](=O)[O-])c1`, the Potency result was “inactive”.

For the molecule `CC(N)Cc1c[nH]c2ccc(O)cc12` (stereo not drawn), the Potency entry is “inactive”.

As for `NC(Cc1cc(O)c(O)cc1O)C(=O)O` (stereo not drawn), the Potency was 15.8 µM (active).

With `c1ccc(CCCN2CCN(CCOC(c3ccccc3)c3ccccc3)CC2)cc1`, the Potency result is “inactive”.

Turning to `N#CC(C#N)=Cc1ccc(O)c(O)c1`, the Potency result was “inactive”.

Regarding `CC(N)[C@H](O)c1ccc(O)c(O)c1` (stereo partly drawn), the Potency entry was “inactive”.

Take `NC(N)=Nc1ccc2[nH]c3c(c2c1)C[C@@]1(O)[C@H]2Cc4ccc(O)c5c4[C@@]1(CCN2CC1CC1)[C@H]3O5`: the Potency is 25.1 µM (active).

For the molecule `CCCN(CCC)[C@H]1CCc2c(F)ccc(O)c2C1`, the Potency result was “inactive”.

As to `CC(C)=CCOc1c2occc2cc2ccc(=O)oc12`, the Potency entry was “inactive”.

`COc1ccc2c(c[n+](C)c3c4cc5c(cc4ccc23)OCO5)c1OC`: the Potency entry was “inactive”.

The values are drawn from PubChem BioAssay AID1347147 (National Center for Advancing Translational Sciences (NCATS), 2019).
